From PubChem BioAssay

Experiment: probe aLAP1 signal on lysate-treated microarray – cell lysate, small-molecule microarray, COS7 lysate, primary screen (AID 1124);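 also: lysate comes from COS7 cells expressing LAP1 and is applied at 0.3 µg/mL; score merges spot fluorescence near 667 nm with signal-to-noise over triplicate slides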
Details: probe aLAP1, fluorescence, higher = more signal

| SMILES | composite z-score |
| --- | --- |
| C=C(COC)/C(=C/C[C@H](OC(C)=O)c1ccc(CO)o1)c1cc(C(=O)OC)ccc1OC | 0.022 |
| O=C(NCCN1CCOCC1)C1N=C(c2ccc(OCCCO)cc2)N(c2ccccc2)O1 (stereo not given) | 0.908 |
| COCCOC(=O)N1C(=O)[C@@]2(c3cc(C#CCCO)ccc31)[C@H](C(=O)N1CCCCCCC1)[C@H]1C(=O)O[C@H](c3ccccc3)[C@H](c3ccccc3)N1[C@@H]2c1ccc(OCCO)cc1 | 0.906 |
| COc1cc(Br)cc(C(O)C2C=CC3C(=O)N(C)C(=O)C3N2N2CCCCC2)c1OC (stereo not given) | 0.112 |
| C=C(C)[C@@H]1CC=C(C(O)C2C=CC3C(=O)N(C)C(=O)C3N2Nc2ccccc2)CC1 (stereo not given in full) | 0.201 |
| O=C(N1CCCCC1)[C@]1(Cc2ccccc2)N=C(c2ccc(OCCCO)cc2)O[C@@H]1c1ccccc1 | 0.968 |
| CC(C)c1ccc(NN2C(C(O)c3ccc(B(O)O)cc3)C=CC3C(=O)N(c4ccccc4)C(=O)C32)cc1 (stereo not given) | 0.681 |
| C=CCNC(=O)[C@@H]1[C@H]2C(=O)O[C@H](c3ccccc3)[C@H](c3ccccc3)N2[C@H](c2ccccc2OCCO)[C@@]12C(=O)N(C(=O)OCCOC)c1ccccc12 | 0.594 |
| CC(C)C(O)C1C=CC2C(=O)N(c3ccccc3)C(=O)C2N1Nc1ccc([N+](=O)[O-])cc1 (stereo not given) | 0.894 |
| COC(=O)[C@@]1(Cc2ccc(OC)cc2)[C@@H]2C(=CC(=O)[C@H]2CC(=O)C(=O)N2CCCC2)CN1C(=O)c1ccccc1 | 0.0014 |
| COC(=O)[C@@]1(Cc2ccc(OC)cc2)[C@H]2c3cc(C(=O)N(C)C)n(Cc4ccc(S(C)(=O)=O)cc4)c3C[C@H]2CN1C(=O)c1ccccc1 | 0.969 |
| COCCOC(=O)N1C(=O)[C@@]2(c3cc(C#CC4(O)CCCCCC4)ccc31)[C@H](c1ccc(OCCO)cc1)N1[C@H](c3ccccc3)[C@H](c3ccccc3)OC(=O)[C@H]1[C@@H]2C(=O)N1CCN(c2ncccn2)CC1 | -0.163 |
| COc1ccc(C#Cc2ccc3c(c2)[C@]2(C(=O)N3)[C@H](C(=O)Nc3nc4ccccc4s3)[C@H]3C(=O)O[C@H](c4ccccc4)[C@H](c4ccccc4)N3[C@@H]2c2ccc(O)cc2)cc1 | 0.641 |
| OCCCC1=CC(c2cccs2)N(Cc2cc3c(cc2Br)OCO3)CC1 (stereo not given) | 0.242 |
| CCN(CC)c1ccc(N2CC=CC34O[C@@H]5C=CCCOC(=O)C5[C@H]3C(=O)N(CCCCCCO)[C@@H]4C2=O)cc1 (stereo not given in full) | 1.46 |
| CCCCCN1CC=CC23O[C@@H]4/C=C\CCC(C)OC(=O)C4[C@H]2C(=O)N(C(C)CO)[C@@H]3C1=O (stereo not given in full) | 0.169 |
| CC(C)OC(=O)C=C1C[C@@H](c2ccccn2)O[C@@H](c2ccccn2)O1 | 1.32 |
| C=CCOC(=O)[C@H]1[C@@H]2C(=O)O[C@@H](c3ccccc3)[C@@H](c3ccccc3)N2[C@@H](c2ccc(OCCOC(=O)[C@@H]3C[C@@H]4C(=O)N[C@@H](CCCCNC(C)=O)C(=O)N4[C@@H]3c3ccc(O)cc3)cc2)[C@]12C(=O)Nc1ccccc12 | 0.21 |

| SMILES | composite z-score |
| --- | --- |
| Cc1nc2cc(Br)ccc2c(=O)o1 | 0.108 |
| C=CCOC(=O)[C@H]1[C@@H]2C(=O)O[C@@H](c3ccccc3)[C@@H](c3ccccc3)N2[C@@H](c2ccc(OCCOC(=O)[C@H]3C[C@H]4C(=O)N[C@@H](CCCCNC(C)=O)C(=O)N4[C@H]3c3ccc(O)cc3)cc2)[C@]12C(=O)Nc1ccc(I)cc12 | 0.0563 |
| C=C[C@@H](COC(=O)OC(C)(C)C)N(Cc1ccc(OC)cc1)S(=O)(=O)c1ccc(Br)cc1 | -0.024 |
| COc1ccc([Si](C)(C)[C@H]2[C@H](CCO)O[C@@]3(C(=O)N(Cc4ccc(N(C=O)c5ccccc5)cc4)c4ccccc43)[C@@H]2C)cc1 | -0.33 |
| COCCOC(=O)N1C(=O)[C@@]2(c3cc(C#Cc4ccc(OC)cc4)ccc31)[C@H](c1ccc(OCCO)cc1)N1[C@H](c3ccccc3)[C@H](c3ccccc3)OC(=O)[C@H]1[C@@H]2C(=O)N1CCN(c2ncccn2)CC1 | 0.182 |
| COc1ccc(C#Cc2ccc3c(c2)[C@]2(C(=O)N3)[C@H](c3ccccc3OCCO)N3[C@H](c4ccccc4)[C@H](c4ccccc4)OC(=O)[C@H]3[C@@H]2C(=O)Nc2nc3ccccc3s2)cc1 | 0.0878 |
| CCCC[C@@H]1C[C@H]1[C@@H](NC(=O)C(C)(C)C)c1ccc(C(F)(F)F)cc1 | 0.0265 |
| COC(=O)C(CC#Cc1ccc2c(c1)[C@]1(C(=O)N2)[C@H](c2ccc(OCCO)cc2)N2[C@H](c3ccccc3)[C@H](c3ccccc3)OC(=O)[C@H]2[C@@H]1C(=O)Nc1nc2ccccc2s1)C(=O)OC | -0.065 |
| COc1ccc(CCNC(=O)[C@@]2(Sc3ccc(C)cc3)CC(=O)N(C(C)C)[C@@H]2c2ccc(CO)cc2I)cc1 | 0.648 |
| COC(=O)[C@@]1(Cc2ccc(F)cc2)[C@H]2c3cc(C(=O)N4CCCC4)n(Cc4ccc(S(C)(=O)=O)cc4)c3C[C@H]2CN1C(=O)c1ccccc1 | 1.21 |
| O=C1c2ccccc2[C@](Cc2ccccc2I)(C(=O)NCCN2CCOCC2)[C@H](c2ccc(CO)cc2)N1C1CCCCC1 | 0.382 |
| COC(=O)[C@@]1(CCS(=O)(=O)c2ccccc2)N=C(c2ccc(OCCCO)cc2)O[C@H]1c1ccccc1CN=[N+]=[N-] | 0.372 |
| COCCOC(=O)N1C(=O)[C@@]2(c3cc(C#CCNC(N)=O)ccc31)[C@H](C(=O)Nc1nc3ccccc3s1)[C@H]1C(=O)O[C@H](c3ccccc3)[C@H](c3ccccc3)N1[C@@H]2c1ccc(OCCO)cc1 | 0.422 |
| CC(C)NC(=O)[C@@H]1c2ccccc2C(=O)N(C2Cc3ccccc3C2)[C@H]1c1ccc(CO)cc1 | 0.781 |
| CC(C)=CCCC(C)=CC(O)C1C=CC2C(=O)N(C)C(=O)C2N1Nc1ccccc1 (stereo not given) | 0.309 |
| [N-]=[N+]=NCc1ccccc1C[C@]1(C(=O)N2CCCCC2)N=C(c2ccc(OCCCO)cc2)O[C@H]1c1ccccc1N=[N+]=[N-] | 0.799 |
| CCOC(=O)C[C@H]1[C@H](OC(=O)c2ccc(C(=O)c3ccccc3)cc2)[C@@H](NC(=O)CC(C)C)c2cc(OCCCO)ccc2N1C(=O)c1ccc2ccccc2n1 | 0.323 |
